# Results from PubChem BioAssay (NCI).
# The panel holds about 83,000 compounds, 20% with a hit somewhere; the sample as a whole holds those more often.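 Results are percent growth after 48 hours of single-concentration exposure. 100 means growth as in untreated cells, lower positive values show inhibition; negative values down to -100 show cell death.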 Unmarked numbers belong to inactive results. Calls of active or inactive are those of the source. How the source made its calls: active means growth percent below 10; inactive means the rest.
# System: SK-OV-3 ovarian
# Assay: NCI-60 one-dose screen, 48 h (100 = growth as untreated, 0 = no growth, -100 = all killed)
# Conditions: 10 µM unless noted
row,Structure (SMILES),growth
1,O=C(Cn1c2ccccc2c2ccncc21)N/N=C/c1c[nH]c2ccccc12,107%
2,CC1(C)CC(=O)C2=C(C1)OC1=C(C(=O)CC(C)(C)C1)C2c1ccc(OCc2cn(-c3ccc(F)cc3F)nn2)cc1,100%
3,c1ccc2c(c1)Oc1cccnc1-n1nccc1-2,104%
4,NC(=NCCCOc1ccc(F)cc1)Nc1ccc(Cl)c(Cl)c1,99.8%
5,O=C1OC(N(Cc2ccc(Cl)cc2)c2ccccc2)c2ccccc21 (stereo unspecified),97.2%
6,O=C(Nc1cccc([N+](=O)[O-])c1)Nc1cccc([N+](=O)[O-])c1,87.6%
7,CCOc1ccc(-n2c(-c3cc(OC)c(OC)c(OC)c3)nnc2-c2ccc(OC)cc2N)cc1,75.2%
8,CC(=O)CC/C=C(\C)[C@H](O)[C@H](C)C(=O)O[C@H]1C[C@H](C)C=C2C=C[C@@]3(C)O[C@@H](O)CC(=O)[C@]3(C)[C@H]21,-25.5% (active)
9,Cc1cccc[n+]1CCC[n+]1ccccc1C,76.1%
10,C#CC(=O)/C=C/CCCCCCC#CC(=O)CCC(=O)C#CCCCCCC/C=C/C(=O)C#C,91.8%
11,COc1ccc2c(c1)OC(N)=C(C#N)C2c1ccc(F)cc1 (stereo unspecified),16.6%
12,CC1=C2C(=C[C@@](C)(CO)[C@@H]2OC(=O)N(C)CCN(C)C(=O)OC(C)(C)C)C(=O)[C@](C)(O)C12CC2,35.3%
13,COc1ccc2c(-c3ccc(F)cc3)c(C#N)c(=NC(C)=O)oc2c1,44.6%
14,CC(C)(C)OC(=O)NCc1cccc(N=C=S)c1,88.2%
15,CN(C)CCS(=O)(=O)Nc1cc(-c2ccc3ncnc(Nc4ccc(F)c(Cl)c4)c3c2)cnc1Cl,-42.7% (active)
16,C=C1C(=O)O[C@H]2[C@H]1CC/C(COC(=O)c1ccc(Cl)nc1)=C\CC[C@@]1(C)O[C@@H]21,99.3%
17,C=CC(=O)NC(=O)Nc1ccccc1Cl,87.3%
18,Nc1nc(-c2cc3c(cc2Cl)NC(=O)/C3=C/c2ccc(Cl)cc2)cs1,71.8%
19,COc1cc2ncn3c(=O)c4c5c(sc4nc3c2cc1OC)CCCCC5,99.6%

row,Structure (SMILES),growth
1,CCn1cc(C(=O)O)c(=O)c2cc(F)c(N3CCN(CC(=O)Nc4ccc(C(C)=O)cc4)CC3)cc21,99.9%
2,CCNC(=O)Oc1ccc(/C(=C(/CC)Cc2ccccc2)c2ccc(OCCN3CCOCC3)cc2)cc1,75.5%
3,CCCCCCCCCCCCCCCCNc1ccccc1,103%
4,CC(/C=C/C=C(\C)[C@H](O)[C@H](C)C(=O)O[C@H]1C[C@H](C)C=C2C=C[C@@]3(C)O[C@@H](O)CC(=O)[C@]3(C)[C@H]21)=C\C=C\C(=O)O,2.67% (active)
5,COc1ccc2c(c1)OC(N(C(C)=O)C(C)=O)=C(C#N)C2c1ccc(F)cc1 (stereo unspecified),23.9%
6,N#Cc1c(N)nc(Cl)c(C#N)c1C(=O)c1ccccc1,74.5%
7,CCCCCCCC(=O)SCC/C=C/[C@@H]1CC(=O)NCc2nc(cs2)C2=N[C@@](C)(CS2)C(=O)N[C@@H](C(C)C)C(=O)N1,-4.42% (active)
8,COC(=O)c1ccc2c(c1)Oc1ccc(Cl)cc1-c1cc(C)nn1-2,53.5%
9,Nc1n[nH]c2cccc(C#Cc3cccc(NC(=O)c4cccc(C(F)(F)F)c4)c3)c12,46.3%
10,Cc1ccc(NC(=O)CN2CCOCC2)cc1Cl,90.1%
11,C=C1C(=O)O[C@H]2[C@H]1CC/C(COC(=O)c1ccc(C#N)cc1)=C\CC[C@@]1(C)O[C@@H]21,106%
12,C=CC(C)(O)CCC1C(=C)CCC2C(C)(C)CCCC12C (stereo unspecified),94.1%
13,CCOC(=O)c1noc2c1CCc1cn(Cc3cc(OC)cc(OC)c3)cc1-2,101%
14,Nc1nc(Nc2ccc(OCc3cccc(F)c3)cc2)c2c(n1)[nH]c1ccc(O)cc12,-1.21% (active)
15,C#C[C@@]1(O)[C@@H](CO)O[C@@H](n2cc(Br)c3c(Cl)ccnc32)[C@@H]1O,42.1%
16,C=C1C(=O)O[C@H]2[C@H]1CC/C(CNC(=O)/C1=C/CC[C@@]3(C)O[C@H]3[C@H]3OC(=O)C(=C)[C@@H]3CC1)=C\CC[C@@]1(C)O[C@@H]21,89.8%
17,COc1ccc(N)c(S)c1,85%
18,C=CC(=O)Nc1cccc(Nc2nc(Nc3ccc(OCCOC(F)F)cc3)ncc2F)c1,-25% (active)
19,O=C(c1ccccc1)[C@H]1[C@@H]2CCCN2[C@]2(C(=O)Nc3ccc(F)cc32)[C@]12C(=O)Nc1ccccc12,83.8%

# System: IGROV1 ovarian
# Assay: as above
# Conditions: 10 µM unless noted
row,Structure (SMILES),growth
1,O=C(Cn1c2ccccc2c2ccncc21)N/N=C/c1c[nH]c2ccccc12,89.2%
2,CC1(C)CC(=O)C2=C(C1)OC1=C(C(=O)CC(C)(C)C1)C2c1ccc(OCc2cn(-c3ccc(F)cc3F)nn2)cc1,102%
3,c1ccc2c(c1)Oc1cccnc1-n1nccc1-2,104%
4,NC(=NCCCOc1ccc(F)cc1)Nc1ccc(Cl)c(Cl)c1,45.9%
5,O=C1OC(N(Cc2ccc(Cl)cc2)c2ccccc2)c2ccccc21 (stereo unspecified),90.7%
6,O=C(Nc1cccc([N+](=O)[O-])c1)Nc1cccc([N+](=O)[O-])c1,63.6%
7,CCOc1ccc(-n2c(-c3cc(OC)c(OC)c(OC)c3)nnc2-c2ccc(OC)cc2N)cc1,57.2%
8,CC(=O)CC/C=C(\C)[C@H](O)[C@H](C)C(=O)O[C@H]1C[C@H](C)C=C2C=C[C@@]3(C)O[C@@H](O)CC(=O)[C@]3(C)[C@H]21,-17.7% (active)
9,Cc1cccc[n+]1CCC[n+]1ccccc1C,107%
10,C#CC(=O)/C=C/CCCCCCC#CC(=O)CCC(=O)C#CCCCCCC/C=C/C(=O)C#C,-39.5% (active)
11,COc1ccc2c(c1)OC(N)=C(C#N)C2c1ccc(F)cc1 (stereo unspecified),53.1%
12,CC1=C2C(=C[C@@](C)(CO)[C@@H]2OC(=O)N(C)CCN(C)C(=O)OC(C)(C)C)C(=O)[C@](C)(O)C12CC2,9.25% (active)
13,COc1ccc2c(-c3ccc(F)cc3)c(C#N)c(=NC(C)=O)oc2c1,54%
14,CC(C)(C)OC(=O)NCc1cccc(N=C=S)c1,43.1%
15,CN(C)CCS(=O)(=O)Nc1cc(-c2ccc3ncnc(Nc4ccc(F)c(Cl)c4)c3c2)cnc1Cl,-23.7% (active)
16,C=C1C(=O)O[C@H]2[C@H]1CC/C(COC(=O)c1ccc(Cl)nc1)=C\CC[C@@]1(C)O[C@@H]21,13.1%
17,C=CC(=O)NC(=O)Nc1ccccc1Cl,88.2%
18,Nc1nc(-c2cc3c(cc2Cl)NC(=O)/C3=C/c2ccc(Cl)cc2)cs1,34.9%
19,COc1cc2ncn3c(=O)c4c5c(sc4nc3c2cc1OC)CCCCC5,79.3%

row,Structure (SMILES),growth
1,CCn1cc(C(=O)O)c(=O)c2cc(F)c(N3CCN(CC(=O)Nc4ccc(C(C)=O)cc4)CC3)cc21,102%
2,CCNC(=O)Oc1ccc(/C(=C(/CC)Cc2ccccc2)c2ccc(OCCN3CCOCC3)cc2)cc1,59.4%
3,CCCCCCCCCCCCCCCCNc1ccccc1,91.6%
4,CC(/C=C/C=C(\C)[C@H](O)[C@H](C)C(=O)O[C@H]1C[C@H](C)C=C2C=C[C@@]3(C)O[C@@H](O)CC(=O)[C@]3(C)[C@H]21)=C\C=C\C(=O)O,5.48% (active)
5,COc1ccc2c(c1)OC(N(C(C)=O)C(C)=O)=C(C#N)C2c1ccc(F)cc1 (stereo unspecified),56.1%
6,N#Cc1c(N)nc(Cl)c(C#N)c1C(=O)c1ccccc1,32.1%
7,CCCCCCCC(=O)SCC/C=C/[C@@H]1CC(=O)NCc2nc(cs2)C2=N[C@@](C)(CS2)C(=O)N[C@@H](C(C)C)C(=O)N1,0.908% (active)
8,COC(=O)c1ccc2c(c1)Oc1ccc(Cl)cc1-c1cc(C)nn1-2,61.8%
9,Nc1n[nH]c2cccc(C#Cc3cccc(NC(=O)c4cccc(C(F)(F)F)c4)c3)c12,-7.33% (active)
10,Cc1ccc(NC(=O)CN2CCOCC2)cc1Cl,107%
11,C=C1C(=O)O[C@H]2[C@H]1CC/C(COC(=O)c1ccc(C#N)cc1)=C\CC[C@@]1(C)O[C@@H]21,7.59% (active)
12,C=CC(C)(O)CCC1C(=C)CCC2C(C)(C)CCCC12C (stereo unspecified),108%
13,CCOC(=O)c1noc2c1CCc1cn(Cc3cc(OC)cc(OC)c3)cc1-2,110%
14,Nc1nc(Nc2ccc(OCc3cccc(F)c3)cc2)c2c(n1)[nH]c1ccc(O)cc12,-21.8% (active)
15,C#C[C@@]1(O)[C@@H](CO)O[C@@H](n2cc(Br)c3c(Cl)ccnc32)[C@@H]1O,61%
16,C=C1C(=O)O[C@H]2[C@H]1CC/C(CNC(=O)/C1=C/CC[C@@]3(C)O[C@H]3[C@H]3OC(=O)C(=C)[C@@H]3CC1)=C\CC[C@@]1(C)O[C@@H]21,102%
17,COc1ccc(N)c(S)c1,94.9%
18,C=CC(=O)Nc1cccc(Nc2nc(Nc3ccc(OCCOC(F)F)cc3)ncc2F)c1,14%
19,O=C(c1ccccc1)[C@H]1[C@@H]2CCCN2[C@]2(C(=O)Nc3ccc(F)cc32)[C@]12C(=O)Nc1ccccc12,81.3%
